# In the library only some 0.65% were active in any assay of this set; here they are far more common.
# Y pestis TopoI = inhibitors of Yersinia pestis topoisomerase I. activity, % at 10 µM. 360,000 compounds, 0.064% hits. AID 504884. Y. pestis Topo-I cleavage product accumulation, plate reader; in the data active = activity above about 50%, passing the limit was not always enough
# PrP 5UTR inh = inhibition of PrP 5' UTR reporter expression; inhibition, % (test concentration not listed); cell-based PrP 5' UTR mRNA reporter, plate reader; 340,000 compounds, 0.35% hits; in the data active = inhibition above about 52%
# TcdB GH inh = blocks C. difficile toxin B glycohydrolase activity | TcdB glycohydrolase enzymatic assay, plate reader | inhibition, % at 9.99 µM | 350,000 compounds, 0.24% hits; in the data active = inhibition above about 10%
# BH1578 lux ind = inducers of Vibrio cholerae quorum light production without autoinducers; V. cholerae BH1578 lux reporter, luminescence, 6 h; activation, % at 18.7 µM; 350,000 compounds, 0.16% hits; AID 588436; in the data active = activation mostly above about 9.7%, no sharp cut-off
# UGM FP inh = inhibitors of M. tuberculosis UDP-galactopyranose mutase; P9WIQ1; purified UGM, fluorescence polarization probe displacement; inhibition, % at 10 µM; 320,000 compounds, 0.06% hits; in the data active = inhibition above about 10%, passing the limit was not always enough
# Numbers stand for hits; - = inactive; . = not tested or not shown; + = active, no number; ! = not confirmed by another sample.
SMILES,Y pestis TopoI,PrP 5UTR inh,TcdB GH inh,BH1578 lux ind,UGM FP inh
COc1ccc(Cl)cc1NC(=S)NC1CCCC1,-,-,15,-,-
NC1=NC[C@H](Cc2ccc(O)cc2)N1CCc1cc(C(F)(F)F)cc(C(F)(F)F)c1,-,-,11,-,-
COc1ccc(S(=O)(=O)N2CCC[C@H]2C(=O)N2CCC[C@H]2C(=O)NCc2ccncc2)cc1C,.,.,10,.,.
Cc1ccc(C2=NS(=O)(=O)N(C)C(C(=O)NCc3ccc4c(c3)OCO4)=C2)cc1,-,-,-,-,-
O=C(O)c1cccnc1SCc1ccccc1Cl,-,-,11,-,-
CC(=O)OCCn1c(C)[n+](CCOC(C)=O)c2cc(Cl)c(Cl)cc21,-,-,-,-,-
CCCNC(=O)N1C[C@H](C)[C@H](OC)CN(C)C(=O)c2ccc(NS(=O)(=O)CC(F)(F)F)cc2OC[C@@H]1C,.,.,-,.,.
O=C(O)c1ccccc1C(=O)OCCCCOC(=O)c1ccccc1C(=O)O,-,-,.,-,11
CN1\C(=C/C=C/C=C/C=[N+](C)C)C(C)(C)c2ccccc21,+,-,-,-,.
COCC#Cc1ccc2c(c1)O[C@@H](CN(C)C(=O)CC1CC1)[C@H](C)CN([C@@H](C)CO)S2(=O)=O,.,.,13,.,.
CC(=O)N/N=C(\C)c1ccc2c(c1)OCCO2,-,-,-,-,-
Cc1[nH]ccc2c1[nH]c1cc(=O)ccc12,-,-,10,-,-
O=P1(Oc2ccccc2)OCCCS1 (stereo not given),-,-,14,-,-
O=C(CS(=O)(=O)c1c[nH]c2ccccc12)Nc1ccc(F)cc1,-,-,-,-,-
Cn1cc(/C=C2\C(=O)NC(=O)N(c3ccccc3)C2=O)c2ccccc21,-,-,-,-,14
Cc1cc(C(=O)NCc2cc(C(=O)O)oc2C)c(C)o1,-,-,.,17,-
COc1ccc(OCc2nnc3n2N=C(c2ccc(C)cc2)CS3)cc1,-,-,-,+,-
COc1cc(OC)cc(C(=O)NNC(=O)CN2C(=O)NC(C)(c3ccc(C)cc3)C2=O)c1 (stereo not given),-,-,14,-,-
COCC(=O)N1CCC2(CC1)CN(Cc1cc(F)ccc1F)[C@H](CO)c1c2c2ccc(OC)cc2n1C,.,.,-,.,.
COc1ccc(C2C=C(c3cccs3)Nc3nc(CCCO)nn32)cc1 (stereo not given),.,.,.,.,29
CCCn1c(N2CCC(Cc3ccccc3)CC2)nc2c1c(=O)[nH]c(=O)n2C,52,-,.,-,-
C=CCn1c(O)c(CN2CCN(Cc3ccccc3)CC2)c(C)c(C#N)c1=O,-,-,.,17,-
COc1cccc(C(=O)Nc2ccc3c(c2)OC[C@@H](C)N(CC2CC2)C[C@@H](C)[C@@H](OC)CN(C)C3=O)c1,.,.,-,.,.
C[C@@H]1CN([C@@H](C)CO)C(=O)c2cc(NC(=O)Cc3ccccc3)ccc2O[C@H]1CN(C)C,.,.,-,.,.
C[C@H](CO)N1C[C@H](C)[C@H](CN(C)Cc2ccc(-c3ccccc3)cc2)Oc2c(NS(=O)(=O)c3ccc(Cl)cc3)cccc2C1=O,.,.,-,.,.
SMILES,Y pestis TopoI,PrP 5UTR inh,TcdB GH inh,BH1578 lux ind,UGM FP inh
CNC(=O)C[C@@H]1CC[C@@H]2[C@H](COc3ccc(NC(=O)Nc4ccc(F)c(F)c4)cc3C(=O)N2C)O1,.,.,-,.,.
O=S(=O)(Oc1ccccc1-c1ccccc1)c1ccccc1,-,-,12,-,.
Oc1ccc(Cc2ccccc2Cl)c(O)c1,-,-,13,-,.
O=C(Nc1ccc(S(=O)(=O)N2CCCCCC2)cc1)c1ccco1,-,-,.,-,-
C[C@@H]1CN([C@H](C)CO)C(=O)Cc2cc(NS(=O)(=O)c3ccc(Cl)cc3)ccc2O[C@@H]1CN(C)Cc1ccc(C(=O)Nc2ccccc2N)cc1,.,.,-,.,.
Cc1cc(C(=O)NNC(=O)c2ccc(Cl)cc2)c2ccccc2n1,-,-,-,25,-
CN1C(=O)NC(c2ccc(O)cc2)C2=C1CN(c1ccc(O)cc1)C2=O (stereo not given),-,-,19,-,-
CCCCCn1c(=O)c(C(=O)Nc2ccccc2S(N)(=O)=O)c(O)c2ccccc21,-,-,-,-,65
O=C(Nc1ccccc1Br)C1CC(=O)N(c2ccc3c4c(cccc24)CC3)C1 (stereo not given),-,-,-,-,-
C[C@H]1CN([C@@H](C)CO)S(=O)(=O)c2ccc(C#Cc3ccccc3F)cc2O[C@@H]1CN(C)CC1CCOCC1,.,.,-,.,.
CCCCOC(=O)c1ccccc1C(=O)OCCCC,-,-,-,-,-
O=C(NCc1ccc(F)cc1)c1cccc2c1C(=O)c1ccc(N3CCC(Cc4ccccc4)CC3)cc1S2(=O)=O,-,-,-,-,33
CCN(CC)c1ccc2cc(S(=O)(=O)c3ccc(Cl)cc3)c(=O)oc2c1,-,-,-,-,20
C[C@@H]1CN([C@H](C)CO)C(=O)c2cccc(NC(=O)Nc3ccc4c(c3)OCO4)c2O[C@@H]1CN(C)S(=O)(=O)c1ccccc1,.,.,-,.,.
CCCC#Cc1ccc([C@H]2[C@H](CO)N3C(=O)CN(C(=O)c4ccncc4)C[C@@H]23)cc1,.,.,-,.,.
O=c1ncn(-c2cccc([N+](=O)[O-])c2)c2ccccc12,-,-,-,-,-
CN(C)C(=O)c1ccc(-c2ccc3c(c2)[C@H]2[C@H](CCN2C(=O)C2CCCC2)[C@H](CO)N3C)cc1,.,.,-,.,.
COCCNC(=O)[C@H]1[C@H](CO)[C@H]2Cn3c(ccc(-c4ccccc4)c3=O)[C@@H]1N2C(=O)NC(C)C,.,.,-,.,.
COc1ccc(C(=O)N2CCN(c3ncnc4c(-c5ccccc5)nsc34)CC2)cc1,-,-,.,-,.
CC1CCN(c2oc(Cc3cccc4ccccc34)nc2C#N)CC1,55,-,.,.,-
C[C@H]1CCCCO[C@H](CN(C)C(=O)CCCN(C)C)[C@@H](C)CN([C@@H](C)CO)C(=O)c2cc(NS(C)(=O)=O)ccc2O1,.,.,-,.,.
COc1ccc(-c2nsc3c(N4CCN(S(=O)(=O)c5ccccc5F)CC4)ncnc23)cc1,-,-,.,-,-
Cc1ccc(S(=O)(=O)/N=C(\N)Nc2nc(C)c3cc(C)ccc3n2)cc1,58,-,.,-,-
Cn1c(=O)[nH]c(=O)c2c1[nH]c(=S)n2Cc1ccc(Cl)cc1,-,-,14,-,-
Nc1ncc(S(=O)(=O)c2ccc([N+](=O)[O-])cc2)s1,-,-,11,-,.
SMILES,Y pestis TopoI,PrP 5UTR inh,TcdB GH inh,BH1578 lux ind,UGM FP inh
Cc1ccc(S(=O)(=O)NNC(=O)c2cccnc2)cc1,-,-,-,-,-
NC1=NC[C@@H](CC2CCCCC2)N1CCc1cc(C(F)(F)F)cc(C(F)(F)F)c1,-,-,.,-,-
CCCn1c(O)c(CN2CCCCC2)c(C)c(C#N)c1=O,-,-,.,-,-
COc1cccc(/C=N/Nc2ncnc(Cl)c2N)c1O,-,-,-,-,-
O=C(/C=C/c1ccc(O)cc1)c1ccccc1,-,-,15,-,-
COc1cccc(NC(=O)N2CC(=O)N3[C@H](CO)[C@@H](c4ccc(C5=CCCC5)cc4)[C@@H]3C2)c1,.,.,-,.,.
C/C=C/c1ccc([C@H]2[C@H](CO)N(C(C)=O)C23CN(S(C)(=O)=O)C3)cc1,.,.,-,.,.
NC(=O)C1(Nc2ccc(-c3ccc(Br)cc3)cc2)CCCC1,-,-,11,-,.
